Source: PubChem (several laboratories)
Sampled rows, rich in hits. Any-hit rate of the full collection: about 28%.
CYP2C9 inh – human CYP2C9 inhibition | inhibition, % at 5 µM | P11712 | CYP2C9 Supersomes, luciferin-H conversion, luminescence | 96,000 compounds, 20% hits;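 active = blocking of liver enzyme CYP2C9 beyond about 50% at 5 µM, limit read from the data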
D1 mod – allosterically modulates the human D1 dopamine receptor; P21728; 58,000 compounds, 5.9% hits; HEK293 D1, CRE-luciferase, dopamine EC30 potentiation; actives deviate in either direction; AID 641; B-score at 10 µM;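 active = luminescence count or its row- and column-corrected plate score outside the 99.7% band of the plate's sample wells, on either side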
CYP2C19 inhib – human CYP2C19 inhibition; AID 778; 96,000 compounds, 21% hits; P33261; inhibition, % at 5 µM; CYP2C19 Supersomes, luciferin-H EGE luminescence, 30 min;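 active = CYP2C19 inhibition above a set limit at 5 µM in the primary screen, cut at about 50% in these data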;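 note: plate controls were negative control wells for no effect and 2.5 mM tranylcypromine positive control for full effect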
DAT uptake mod – modulates human dopamine transporter uptake under cocaine. Q01959. LLC-PK1 hDAT cells, [14C]-dopamine uptake with cocaine IC80; actives deviate in either direction. B-score at 10 µM. 110,000 compounds, 1.3% hits;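 active = Z score or B-score, a plate-position-corrected score, falls beyond the plate's 99.7% confidence bounds, in either direction; inactive = both scores lie inside the 99.7% bounds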;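 note: scored against the spread of the other compound wells on the same plate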
Target sequence (Q01959 whole entry, looked up): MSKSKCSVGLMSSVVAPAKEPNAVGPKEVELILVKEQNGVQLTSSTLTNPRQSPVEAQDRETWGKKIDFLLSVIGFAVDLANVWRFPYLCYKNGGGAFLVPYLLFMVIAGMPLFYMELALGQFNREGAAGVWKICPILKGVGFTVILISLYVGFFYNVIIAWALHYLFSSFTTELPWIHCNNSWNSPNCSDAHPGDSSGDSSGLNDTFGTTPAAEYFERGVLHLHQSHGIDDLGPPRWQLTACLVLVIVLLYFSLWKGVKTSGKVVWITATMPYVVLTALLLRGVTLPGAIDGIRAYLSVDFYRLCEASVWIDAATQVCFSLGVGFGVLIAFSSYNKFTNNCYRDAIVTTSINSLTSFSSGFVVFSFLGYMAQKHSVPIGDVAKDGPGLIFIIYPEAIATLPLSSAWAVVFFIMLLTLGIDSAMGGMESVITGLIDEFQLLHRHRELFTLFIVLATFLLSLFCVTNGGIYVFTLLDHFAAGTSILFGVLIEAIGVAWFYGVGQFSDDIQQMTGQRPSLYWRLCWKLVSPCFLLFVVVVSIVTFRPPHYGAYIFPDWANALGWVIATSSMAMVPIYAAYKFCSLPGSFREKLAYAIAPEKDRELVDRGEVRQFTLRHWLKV
CYP2C19 activ – activators of human cytochrome P450 2C19; recombinant CYP2C19, luciferin-H EGE luminescence; active compounds read high; 0 = fully inhibited enzyme, 1 = untreated enzyme; activation factor at 5 µM; 96,000 tested, under 10 active;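 active = activation factor of at least 2 at 5 µM in the primary screen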;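 note: 0 = wells with 2.5 mM tranylcypromine and 1 = vehicle-only wells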
CYP2C9 act – CYP2C9 (human) activation; P11712; 96,000 compounds, 1.4% hits; recombinant CYP2C9, luciferin-H conversion, luminescence; active compounds read high; factor 1 = untreated enzyme, 0 = blocked; AID 1024; activation factor at 5 µM;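 active = activation factor of 2 or more for CYP2C9 at a 5 µM dose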;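 note: 0 = sulfaphenazole-blocked wells and 1 = vehicle-only wells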
Active calls of the source: *; . = no result given.

SMILES	CYP2C9 inh	D1 mod	CYP2C19 inhib	DAT uptake mod	CYP2C19 activ	CYP2C9 act
CCN(CC)CCN1C(=O)c2oc3ccccc3c(=O)c2C1c1cccc(Br)c1 (stereo not drawn)	41	-2.2	37	0.27	0.6	0.6
COc1ccc(S(=O)(=O)N(CC(=O)NC2CC2)c2ccc(C)cc2)cc1OC	13	0.14	99*	0.12	0	0.9
C=CCOC(=O)CN1C(=O)c2ccccc2C1=O	2	0.045	61*	1.4	0.4	1
O=C(Nc1ccc(N2CCOCC2)c(Cl)c1)c1ccc(Br)o1	51*	-5*	58*	-1.1	0.4	0.5
COc1ccc(CCN2C(=O)C(Oc3ccccc3C)C2c2ccc3c(c2)OCO3)cc1OC (stereo not drawn)	60*	.	66*	-0.31	0.3	0.4
CC1=CC(C)(C)C(C(=O)O)C(C(=O)O)C1 (stereo not drawn)	1	-0.0016	-8	0.2	1.1	1
CCN1C(=O)NC(c2cc(Br)ccc2OC)C(C(=O)OC)=C1C (stereo not drawn)	.	-0.46	.	0.58	.	.
O=S1(=O)N=C(N2CCCc3ccccc32)c2ccccc21	7	0.93	20	-2.3	0.8	0.9
O=C(NCCC1=CCCCC1)c1coc(=O)c(Br)c1	33	.	33	-1.2	0.7	0.7
CCc1ccc(N2CC(C(=O)N/N=C/c3cccc([N+](=O)[O-])c3)CC2=O)cc1 (stereo not drawn)	69*	.	16	-0.038	0.8	0.3
Cn1c(SCC(=O)c2ccccc2)nc2cccnc21	43	.	72*	-0.96	0.3	0.6
O=C1OCCC1S(=O)(=O)c1ccc2ccccc2c1 (stereo not drawn)	-402	-0.1	32	-0.22	0.7	5*
Cc1c(NC(=O)C(C)N2CC(C)OC(C)C2)c(=O)n(-c2ccccc2)n1C (stereo not drawn)	-8	-0.39	-8	-1.6	1.1	1.1
Cc1cc(N(CN2CCCC2=O)C(=O)c2ccccc2)no1	8	.	3	-0.064	1	0.9
CC(=O)C1=C(O)C=C(c2ccco2)CC1c1ccco1 (stereo not drawn)	51*	0.0066	50*	0.26	0.5	0.5
Cc1nnc(SCc2ccc(Cl)cc2Cl)[nH]c1=O	80*	-0.32	11	.	0.9	0.2
COc1ccc(N(CC(=O)N2CCc3ccccc32)S(=O)(=O)c2c(C)n[nH]c2C)cc1	76*	0.56	40	-0.092	0.6	0.2
CC1CCC(NC(=O)c2ccc3nc[nH]c3c2)CC1 (stereo not drawn)	14	.	34	-1.2	0.7	0.9
O=C(O)C1CCCN1S(=O)(=O)c1ccc2ccccc2c1 (stereo not drawn)	.	-0.084	.	0.024	.	.
O=c1[nH]c(CN2CCN(C/C=C/c3ccccc3)CC2)nc2cc(Cl)ccc12	11	-1.4	-3	0.0078	1	0.9
CCOC(=O)/C=C1\SCC(=O)N1CC(=O)NC12CC3CC(CC(C3)C1)C2	13	.	19	-0.13	0.8	0.9
CC(=O)Nc1ccc2[nH]c3ccccc3c2c1	10	-0.27	73*	0.048	0.3	0.9
Cc1ccc(-c2cc(C(=O)NCc3ccccn3)c3ccccc3n2)cc1C	59*	.	33	2	0.7	0.4
COc1ccc2c(c1)C(=NN)c1cc(OC)ccc1-2	62*	.	38	0.074	0.6	0.4
CCCOc1ccc(-c2nc(C#N)c(NCCCn3ccnc3)o2)cc1	.	.	.	-1.4	.	.
SMILES	CYP2C9 inh	D1 mod	CYP2C19 inhib	DAT uptake mod	CYP2C19 activ	CYP2C9 act
CCSc1nc2c(cnn2-c2ccc(C)c(C)c2)c(=O)[nH]1	0	2.3	34	-0.34	0.7	1
CCC(=O)Nc1nnc(-c2ccncc2)s1	38	.	75*	0.41	0.2	0.6
Cc1ccc(C(=O)N(c2ccccn2)C(C)c2ccco2)cc1 (stereo not drawn)	29	0.016	80*	-1.3	0.2	0.7
Cc1ccc2nc(NC(=O)C3CCN(S(=O)(=O)c4cccc5nsnc45)CC3)sc2c1	.	-0.78	.	.	.	.
S=C(NN=C1C2CC3CC(C2)CC1C3)Nc1ccccc1	3	.	7	-0.4	0.9	1
C=CCNC(=S)NNC(=O)CCC(O)CCCCC (stereo not drawn)	43	.	15	-1	0.8	0.6
COC(=O)C(NC(C)=O)(Nc1ccc(Br)cn1)C(F)(F)F (stereo not drawn)	29	.	82*	0.18	0.2	0.7
